Potency and affinity values are given separately. Active and inactive are the calls of the source.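 How the source made its calls: active means potentiation or inhibition seen at some tested dose and a dose response curve obtained; inactive means no potentiation or inhibition at any dose, or no curve.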
What follows are compounds tested against Potassium voltage-gated channel subfamily KQT member 1 (Homo sapiens) + Potassium voltage-gated channel subfamily E member 1 (Homo sapiens) (UniProt P15382+P51787) (assay: KCNQ1/KCNE1 channel current potentiation, dose response, selectivity assay for KCNQ2 activator project, automated patch clamp, CHO cells (AID 493042)). Settings: series mostly up to 30 µM.
Sequence of Potassium voltage-gated channel subfamily KQT member 1 (Homo sapiens) + Potassium voltage-gated channel subfamily E member 1 (Homo sapiens) (O88943 whole entry, looked up): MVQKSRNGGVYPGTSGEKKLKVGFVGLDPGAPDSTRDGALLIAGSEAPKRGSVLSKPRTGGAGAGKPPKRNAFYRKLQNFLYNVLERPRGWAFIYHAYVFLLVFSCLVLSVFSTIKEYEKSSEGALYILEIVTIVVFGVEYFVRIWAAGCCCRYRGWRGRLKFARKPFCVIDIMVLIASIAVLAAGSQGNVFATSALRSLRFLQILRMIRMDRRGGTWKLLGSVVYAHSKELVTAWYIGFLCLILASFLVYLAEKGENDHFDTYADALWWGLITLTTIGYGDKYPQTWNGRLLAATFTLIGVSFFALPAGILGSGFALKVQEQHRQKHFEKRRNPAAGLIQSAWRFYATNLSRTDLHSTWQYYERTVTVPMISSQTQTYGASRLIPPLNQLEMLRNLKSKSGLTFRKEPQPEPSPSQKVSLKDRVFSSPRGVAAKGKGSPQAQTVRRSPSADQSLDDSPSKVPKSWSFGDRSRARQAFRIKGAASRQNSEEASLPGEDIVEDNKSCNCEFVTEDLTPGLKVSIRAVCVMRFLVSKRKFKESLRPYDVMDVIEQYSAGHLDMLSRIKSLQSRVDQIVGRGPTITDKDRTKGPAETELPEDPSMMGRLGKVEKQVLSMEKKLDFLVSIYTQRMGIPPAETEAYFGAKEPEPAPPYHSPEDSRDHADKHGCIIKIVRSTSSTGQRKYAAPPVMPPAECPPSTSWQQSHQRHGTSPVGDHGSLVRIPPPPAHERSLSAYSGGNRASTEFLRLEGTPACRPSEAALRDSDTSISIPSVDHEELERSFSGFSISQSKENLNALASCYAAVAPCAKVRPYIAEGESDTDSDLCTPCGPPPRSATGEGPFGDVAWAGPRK
Sequence of Potassium voltage-gated channel subfamily KQT member 1 (Homo sapiens) + Potassium voltage-gated channel subfamily E member 1 (Homo sapiens) (P51787 whole entry, looked up): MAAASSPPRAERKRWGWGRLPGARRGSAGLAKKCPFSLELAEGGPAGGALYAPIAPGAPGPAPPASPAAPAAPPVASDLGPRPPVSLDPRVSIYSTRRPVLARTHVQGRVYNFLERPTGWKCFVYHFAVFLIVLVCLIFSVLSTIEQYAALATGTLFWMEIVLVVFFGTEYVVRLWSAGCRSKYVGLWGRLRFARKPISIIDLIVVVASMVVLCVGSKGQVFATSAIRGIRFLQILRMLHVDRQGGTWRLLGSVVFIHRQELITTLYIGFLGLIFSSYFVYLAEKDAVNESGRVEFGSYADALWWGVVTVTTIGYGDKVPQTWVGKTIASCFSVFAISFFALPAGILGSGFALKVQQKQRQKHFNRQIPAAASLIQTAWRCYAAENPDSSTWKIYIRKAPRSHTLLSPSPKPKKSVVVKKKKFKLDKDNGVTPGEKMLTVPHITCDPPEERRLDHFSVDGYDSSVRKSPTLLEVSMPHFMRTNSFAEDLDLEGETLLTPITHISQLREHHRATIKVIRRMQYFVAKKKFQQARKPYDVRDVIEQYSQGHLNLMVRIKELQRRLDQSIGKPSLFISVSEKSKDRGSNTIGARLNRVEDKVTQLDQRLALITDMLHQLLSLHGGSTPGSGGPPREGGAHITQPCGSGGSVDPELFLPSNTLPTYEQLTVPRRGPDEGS

outcome, inactive:
CCCCC(=O)Nc1c(C)cc(C)cc1Cl
Cc1cccc(C)c1NC(=O)C1CC2CCC1C2 (stereo not drawn)
Cc1cc(C)c(NC(=O)CC(C)(C)C)c(Cl)c1

— PubChem BioAssay AID493042 (Johns Hopkins Ion Channel Center, 2011)
